A selection: hits, their analogues and other compounds. The true share with any hit is near 1.1%.
3CLpro inhibitor: SARS-CoV 3CLpro protease inhibitors, primary screen, biochemical, quenched FRET | Replicase polyprotein 1ab (Severe acute respiratory syndrome coronavirus), P0C6X7 | recombinant SARS-CoV 3CLpro, quenched FRET peptide cleavage | inhibition, % at 6 µM | 290,000 tested, 0.14% active | AID 1706, 2009; in the data active = inhibition above about 12%
PrPC surface inh: inhibitors of human cell surface prion protein PrPC, primary screen, cell-based, TR-FRET; AID 720596, 2013; TR-FRET read-out; inhibition, % at 13.8 µM; 370,000 tested, 0.43% active; in the data active = inhibition above about 24%
DUSP3 inh: VHR1 phosphatase inhibitors, primary screen, biochemical, absorbance, uHTS; 290,000 tested, 0.52% active; inhibition, % at 13.3 µM; Dual specificity protein phosphatase 3 (Homo sapiens), P51452; recombinant VHR phosphatase, pNPP absorbance; in the data active = inhibition above about 50%
BJeLR lethal: MLPCN primary cell-based screen for lethality selective to Ras in HRASV12 cells; BJeLR (HRASV12) viability, CellTiter-Glo ATP luminescence, 48 h; inhibition, % (test concentration not listed); 300,000 tested, 0.17% active; in the data active = inhibition above about 50%
PrPC TRFRET cf: confirmation of inhibitors of cell surface human prion protein, confirmation, cell-based, TR-FRET. shares compounds with PrPC surface inh. cell surface PrPC level. inhibition, % at 13.8 µM. 1,500 tested, 65% active; in the data active = inhibition above about 25%
LD9 tox: cytotoxicity in LD9 cells, cytotoxicity control for cell surface PrPc inhibitor project, cell-based, luminescence, high throughput. AID 743201, 2013. luminescence viability. shares compounds with PrPC surface inh. inhibition, % at 13.8 µM. 1,500 tested, 29% active; in the data active = inhibition above about 9.5%
Each line names hits and unclear results; the compound was inactive in the other large screens (follow-up assays come after a bar, where shown).

COc1ccc(/C=N/NC(=O)c2[nH]c3ccc(Br)cc3c2-c2ccccc2)c(C(=O)O)c1OC	none
Cc1ccc(O)c(CNc2nc3ccccc3n2C(C)C)c1	none
CC(=O)Nc1cc(-c2ccccc2)cn2c(-c3ccc(F)cc3)cnc12	none (no result: 3CLpro inhibitor, DUSP3 inh, BJeLR lethal)
COc1ccccc1OCC(=O)Nc1cc(S(=O)(=O)N2CCOCC2)ccc1N1CCCCC1	none (no result: 3CLpro inhibitor, DUSP3 inh, BJeLR lethal)
CCOc1ccc(/C(O)=C2\C(=O)C(=O)N(c3cc(C)on3)C2c2ccccc2OC)cc1 (stereo unspecified)	PrPC surface inh 34.7 | PrPC TRFRET cf 55.1 | LD9 tox inactive
Cc1sc2ncnc(SCC(=O)NC(=O)c3cccn3C)c2c1C	PrPC surface inh 31 | PrPC TRFRET cf 77 | LD9 tox inactive
CCOc1ccc(/C(O)=C2\C(=O)C(=O)N(c3ccccn3)C2c2ccccc2F)c(C)c1 (stereo unspecified)	PrPC surface inh 34.1 (no result: 3CLpro inhibitor, DUSP3 inh, BJeLR lethal) | PrPC TRFRET cf 67.2 | LD9 tox inactive
CCOC(=O)CNC(=O)CSc1nc(Cc2ccccc2)nc2ccccc12	none
OC(CNCc1ccccc1)COc1ccccc1 (stereo unspecified)	none (no result: 3CLpro inhibitor, DUSP3 inh)
FC(F)(F)c1nnc2c(Sc3ccccc3)nc3ccccc3n12	none
CCN(c1ccccc1)c1nc(Cl)nc2c1cnn2C	none (no result: 3CLpro inhibitor, DUSP3 inh, BJeLR lethal)
O=C(COC(=O)/C=C/c1ccccc1[N+](=O)[O-])NNC(=O)c1ccc(F)cc1	none (no result: 3CLpro inhibitor, DUSP3 inh, BJeLR lethal)
CC(=O)Oc1c(C(C)C)cc(N(C(C)=O)c2ccccc2)cc1C(C)C	PrPC surface inh 36 (no result: 3CLpro inhibitor, DUSP3 inh) | PrPC TRFRET cf 29 | LD9 tox inactive
CCCCNC(=O)CSc1nc(Cc2ccccc2)nc2ccccc12	PrPC surface inh 28 | PrPC TRFRET cf 38 | LD9 tox inactive
COc1ccc(CN2C(C(=O)NCC(C)C)CSCCS2(=O)=O)cc1 (stereo unspecified)	none (no result: 3CLpro inhibitor, DUSP3 inh, BJeLR lethal)
Cc1n[nH]c(=O)c2c(NC(=O)CSc3nncs3)oc(C)c12	none (no result: 3CLpro inhibitor, DUSP3 inh)
O=c1c(Br)c(Br)cnn1-c1ccccc1	PrPC surface inh 33 (no result: BJeLR lethal) | PrPC TRFRET cf 80 | LD9 tox 98
CC(C)N1CCc2c(sc(NC(=O)c3ccc(S(=O)(=O)N4CCCCC4C)cc3)c2C(N)=O)C1 (stereo unspecified)	PrPC surface inh 43 | PrPC TRFRET cf inactive | LD9 tox inactive
O=C(CNC(=O)c1sc2ccccc2c1Cl)OCc1ccccc1	none
Cc1ccc(C(C)C)c(OCc2ccc(C(=O)N/N=C/c3cccc(O)c3O)cc2)c1	PrPC surface inh 43, BJeLR lethal 74 | PrPC TRFRET cf 29 | LD9 tox 19
O=C(O)C(Cc1ccccc1)N1C(=O)/C(=C/C=C/c2ccco2)SC1=S (stereo unspecified)	none
Nc1ccc2cc3[nH]c4cc(N)ccc4c3nc2c1	PrPC surface inh 27 (no result: 3CLpro inhibitor, DUSP3 inh, BJeLR lethal) | PrPC TRFRET cf inactive | LD9 tox 31
CCC(C)(C)NC(=O)C(c1cccn1C)N(C(=O)Cn1nnc2ccccc21)c1ccc(F)cc1 (stereo unspecified)	none
CC1(C)CC(=O)C2=C(C1)Oc1ncn(Cc3ccco3)c(=N)c1C2c1ccccc1 (stereo unspecified)	none
Cc1ccc(NC(=O)c2ccc(OCc3c(C)noc3C)cc2)cc1C	none (no result: 3CLpro inhibitor, DUSP3 inh, BJeLR lethal)
O=C(Nc1nc(-c2ccccc2)cs1)c1ccccc1NS(=O)(=O)c1ccc(F)cc1	PrPC surface inh 35 | PrPC TRFRET cf 30 | LD9 tox 32
CCS(=O)(=O)c1ncc(Cl)c(C(=O)Nc2ccc(S(=O)(=O)N(C)c3ccccc3)cc2)n1	PrPC surface inh 89 | PrPC TRFRET cf 102 | LD9 tox 97
COc1ccc(S[C@]2(C(=O)N(C)C)CC(=O)N(C(=O)c3ccccc3)[C@@H]2c2ccc(OC)cc2)cc1	none (no result: 3CLpro inhibitor, DUSP3 inh, BJeLR lethal)
COc1cccc2sc(Nc3nc(-c4ccncc4)cs3)nc12	PrPC surface inh 28 | PrPC TRFRET cf inactive | LD9 tox 27
O=C(COc1cccc2c1CCN(Cc1ccccc1)C2=O)N1CCCCC1	PrPC surface inh 29 | PrPC TRFRET cf inactive | LD9 tox inactive
CC(C)c1cc(C(=O)N2CCCC(C(=O)c3ccc4ccccc4c3)C2)on1 (stereo unspecified)	none
[N-]=[N+]=NC[C@H](Cc1ccccc1)N1CC[C@@H](OCc2ccccc2)CCC1=O	none
